Source: PubChem (several laboratories)
NOD2-RIPK2 inh = NOD2-RIPK2 protein interaction inhibition; O43353; CHO BLA complementation NOD2-RIPK2, CCF4 ratio; inhibition, % at 4.98 µM; 360,000 compounds, 0.38% hits; in the data active means inhibition above about 21%;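 further: 0% = vehicle only and 100% = reference blocker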
ANO1 block = mouse TMEM16A channel inhibition, primary screen | Q8BHY3 | HEK293 TMEM16A/YFP iodide influx fluorescence, ionomycin | normalized B-score (activity score, 25-100; higher = stronger inhibition) at 10 µM | 310,000 compounds, 1.2% hits | AID 588511;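 active means ratio plate-corrected score three or more library SD toward inhibition, starting fluorescence score within five deviations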;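 further: score derived from kinetic fluorescence span divided by baseline fluorescence per well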
ANO1 activ = activates or potentiates the mouse TMEM16A chloride channel | HEK293 TMEM16A/YFP-H148Q/I152L, iodide quench fluorescence; hits give low values | B-score at 10 µM | 340,000 compounds, 0.3% hits;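 active means fluorescence-ratio B-score plate-corrected deviation score at least 3 library SD below zero, with starting fluorescence score within 5 deviations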;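 further: channel opened by trigger with iodide after compound preincubation; score built on the fluorescence ratio of max minus min over baseline; more negative score means more quench and so TMEM16A activation or potentiation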
TLR9-MyD88 block = TLR9-MyD88 interaction inhibition; CHO BLA complementation TLR9-MyD88, CCF4 FRET ratio; inhibition, % at 4.98 µM; 340,000 compounds, 0.21% hits; AID 504734;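 active means inhibition above the mean over all tested compounds plus 3 SD, cut at about 21% in these data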;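 further: 0% = DMSO only wells and 100% = clavulanate BLA inhibitor control wells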
TLR4-MyD88 BLA = inhibitors of human TLR4-MyD88 binding; 200,000 compounds, 0.18% hits; inhibition, % at 8.4 µM; HeLa CL3-4 TLR4/MyD88 BLA complementation, FRET ratio; in the data active means inhibition above about 25%;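 further: 0% = vehicle and 100% = reference inhibitor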
Target sequence (O00206 whole entry, looked up): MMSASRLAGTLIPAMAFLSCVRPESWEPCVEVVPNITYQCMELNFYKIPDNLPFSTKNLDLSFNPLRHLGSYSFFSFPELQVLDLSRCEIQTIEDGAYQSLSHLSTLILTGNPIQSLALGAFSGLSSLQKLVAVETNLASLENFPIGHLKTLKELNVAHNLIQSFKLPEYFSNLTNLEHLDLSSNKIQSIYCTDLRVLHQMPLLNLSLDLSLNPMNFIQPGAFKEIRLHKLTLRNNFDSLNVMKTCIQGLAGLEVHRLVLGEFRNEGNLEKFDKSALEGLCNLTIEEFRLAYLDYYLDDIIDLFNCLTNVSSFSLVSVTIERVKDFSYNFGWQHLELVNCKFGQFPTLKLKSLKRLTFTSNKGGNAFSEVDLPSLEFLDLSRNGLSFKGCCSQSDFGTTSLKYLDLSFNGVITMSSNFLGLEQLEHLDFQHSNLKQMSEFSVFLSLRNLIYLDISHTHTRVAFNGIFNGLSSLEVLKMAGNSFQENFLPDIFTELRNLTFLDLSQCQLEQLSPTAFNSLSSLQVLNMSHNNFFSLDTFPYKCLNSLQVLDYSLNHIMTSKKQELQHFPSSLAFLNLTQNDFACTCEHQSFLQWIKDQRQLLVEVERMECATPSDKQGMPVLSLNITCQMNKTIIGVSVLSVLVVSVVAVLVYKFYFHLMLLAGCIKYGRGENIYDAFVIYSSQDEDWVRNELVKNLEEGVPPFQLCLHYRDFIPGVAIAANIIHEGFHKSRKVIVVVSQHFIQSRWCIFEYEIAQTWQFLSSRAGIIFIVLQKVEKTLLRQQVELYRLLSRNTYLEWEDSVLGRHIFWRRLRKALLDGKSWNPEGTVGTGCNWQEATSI
Target sequence (Q99836 whole entry, looked up): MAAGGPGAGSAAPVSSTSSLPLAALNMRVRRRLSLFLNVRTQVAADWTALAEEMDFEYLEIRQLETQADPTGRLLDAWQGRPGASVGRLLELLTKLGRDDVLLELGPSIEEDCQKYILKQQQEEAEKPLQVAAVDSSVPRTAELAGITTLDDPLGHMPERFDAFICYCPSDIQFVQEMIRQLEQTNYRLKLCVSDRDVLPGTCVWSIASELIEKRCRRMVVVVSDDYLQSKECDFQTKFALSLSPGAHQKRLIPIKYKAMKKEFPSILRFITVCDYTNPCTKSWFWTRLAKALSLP
GRK2 aptamer HTS = human GRK2 inhibition via aptamer displacement | AID 488847 | 330,000 compounds, 0.59% hits | inhibition of aptamer binding, % at 10 µM | bead flow cytometry, FAM-aptamer displacement from GRK2 | P25098;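 active means inhibition of aptamer binding above 40%, roughly 3 SD of noise, on plates passing a quality check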;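 further: median bead fluorescence of bound FAM aptamer so fluorescent compounds give negative values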
TMEM16A reconf = reconfirmed blocker of mouse TMEM16A calcium-activated chloride channel | shares compounds with ANO1 block | 2,300 compounds, 39% hits | HEK293 TMEM16A/YFP-H148Q, iodide quench fluorescence; ionomycin added to raise cell calcium | inhibition, % at 10 µM;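 active means mean duplicate percent inhibition, scaled so buffer wells are 0 and the reference blocker 100, over three buffer SD above buffer mean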
HEK293 Ca mobil = counter-screen for TMEM16A inhibitors: effect on calcium mobilization; shares compounds with ANO1 block; TMEM16A/YFP HEK293, Fluo4 calcium mobilization; calcium response (% of ionomycin), % at 10 µM; 2,300 compounds, 2% hits;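 active means duplicate-averaged calcium signal over 20% of the ionomycin maximum, relative to buffer baseline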;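 further: each well's signal is peak minus trough fluorescence divided by its pre-addition baseline; 0% = buffer wells and 100% = ionomycin wells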
YFP-HEK293 quench = acts in parental YFP-HEK293 cells lacking TMEM16A, counter-screen; 2,300 tested, under 10 active; shares compounds with ANO1 block; AID 652233; YFP ratio F(max-min)/F0 at 10 µM; iodide YFP quench, ionomycin;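 active means yellow fluorescent protein signal ratio exceeding the buffer control mean by over 5 SD of those controls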;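 further: ratio is mean of duplicate wells from kinetic YFP trace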
ClC-1 rat inh = selectivity of TMEM16A inhibitors: inhibition of rat ClC-1 chloride channel | shares compounds with ANO1 block | CHO ClC-1-YFP, iodide influx fluorescence quench; iodide control reads 0, buffer control 100 | ratio percent, % at 10 µM | 2,300 tested, under 10 active | AID 652236;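 active means duplicate-mean ratio percent above the mean of iodide-only control wells, which defines zero, plus 5 of their SD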;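 further: higher percent means stronger block of ClC-1 iodide influx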
NOD2-RIPK2 conf = confirmation of human NOD2-RIPK2 interaction inhibitors; shares compounds with NOD2-RIPK2 inh; CHO cells, NOD2-RIPK2 BLA complementation, CCF4 FRET; inhibition, % at 4.98 µM; 1,200 compounds, 70% hits; AID 624370;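 active means mean inhibition across replicates above a set limit taken from the earlier primary screen, cut at about 21% in these data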;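 further: 0% = DMSO-only wells and the high end = clavulanate BLA-blocked wells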
BLA counter = NOD2-RIPK2 counterscreen BLA reporter activity | 1,200 compounds, 57% hits | CHO BLA reporter, CCF4 FRET ratio | shares compounds with NOD2-RIPK2 inh | inhibition, % at 4.98 µM;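 active means mean inhibition above the low-control mean inhibition plus three low-control SD, cut at about 11% in these data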;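 further: 0% = DMSO only wells and 100% = clavulanate high control wells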
* = called active by the depositor. Sampled rows, rich in hits. Any-hit rate of the full collection: about 2.2%.

Screening O=C(Nc1ccccc1C(=O)Nc1nnc(C(F)(F)F)s1)c1ccccc1Cl returned NOD2-RIPK2 inh -9, ANO1 block 100*, ANO1 activ inactive, TLR9-MyD88 block 3, GRK2 aptamer HTS 1, TMEM16A reconf 33%*, HEK293 Ca mobil inactive, YFP-HEK293 quench -1.2 and ClC-1 rat inh -12.
For Nc1nc(-c2cc(O)ccc2[N+](=O)[O-])cc(-c2ccccc2)c1[N+](=O)[O-] the results were NOD2-RIPK2 inh -13, ANO1 block inactive, ANO1 activ inactive, TLR9-MyD88 block 6 and GRK2 aptamer HTS 0.
Screening O=C(CCNS(=O)(=O)c1c(Cl)cccc1Cl)OCC(=O)c1ccccc1 returned NOD2-RIPK2 inh 67*, ANO1 block inactive, ANO1 activ inactive, TLR9-MyD88 block 0, TLR4-MyD88 BLA -4, GRK2 aptamer HTS 1, NOD2-RIPK2 conf 7 and BLA counter -3.
COc1cc(F)c(C2=CC(=O)C[C@H](c3ccc4c(c3)OCO4)C2)cc1F was read as NOD2-RIPK2 inh 0, ANO1 activ inactive, TLR9-MyD88 block 5 and GRK2 aptamer HTS 0.
O=C1C=CC(O)(c2cc(=O)c3c(O)cc(O)cc3o2)C=C1 was read as NOD2-RIPK2 inh 30*, ANO1 block inactive, ANO1 activ inactive, TLR9-MyD88 block -2, TLR4-MyD88 BLA -13, GRK2 aptamer HTS 0, NOD2-RIPK2 conf 21 and BLA counter 18*.
CC(C)(C)OC(=O)n1cccc1/C=C1\c2ccccc2C(=O)N1c1ccccc1 was read as NOD2-RIPK2 inh 41*, ANO1 activ inactive, TLR9-MyD88 block -2, NOD2-RIPK2 conf 6 and BLA counter 5.
`Cc1ccc(SCc2ccc(C(=O)N3CCCCC3)cc2)cc1` gave NOD2-RIPK2 inh 5, ANO1 block 100*, ANO1 activ inactive, TLR9-MyD88 block 12, TLR4-MyD88 BLA -6, GRK2 aptamer HTS 2, TMEM16A reconf inactive, HEK293 Ca mobil inactive, YFP-HEK293 quench -1.1 and ClC-1 rat inh -6.
CCc1cc(CC)c(/C=N/NC(N)=O)c(CC)c1/C=N/NC(N)=O was read as NOD2-RIPK2 inh -3, ANO1 block inactive, ANO1 activ inactive, TLR9-MyD88 block -4, TLR4-MyD88 BLA 5 and GRK2 aptamer HTS 0.
For Cn1nc(C(=O)NC2CCCCC2)c2c1-c1ccccc1SC2 the results were NOD2-RIPK2 inh 0, ANO1 block inactive, ANO1 activ inactive, TLR9-MyD88 block 0 and GRK2 aptamer HTS 0.
O=C(NN=Cc1c(O)ccc2ccccc12)c1ccc2c(c1)OCO2 was read as NOD2-RIPK2 inh 2, ANO1 activ inactive, TLR9-MyD88 block 8 and GRK2 aptamer HTS 0.
CC1=C(C(=O)N2CCCCCC2)CC(CC(=O)NC2CC2)C(=O)N1Cc1ccccc1 (centres undefined) was read as NOD2-RIPK2 inh -11.
Screening O=C(Nc1cccnc1)Nc1ccccc1Cl returned NOD2-RIPK2 inh -1, ANO1 block 100*, ANO1 activ inactive, TLR9-MyD88 block -17, TLR4-MyD88 BLA -17, GRK2 aptamer HTS 1, TMEM16A reconf inactive, HEK293 Ca mobil inactive, YFP-HEK293 quench -0.91 and ClC-1 rat inh -6.
For CN(C)C(=O)c1cc(Cl)ccc1Sc1cc(Cl)ccc1Cl the results were NOD2-RIPK2 inh -4, ANO1 block inactive, ANO1 activ inactive, TLR9-MyD88 block -13, TLR4-MyD88 BLA 6 and GRK2 aptamer HTS 0.
For Cc1cccc(NC(=O)c2cccc(S(=O)(=O)N(C)C3CCCCC3)c2)n1 the results were NOD2-RIPK2 inh 21*, TLR9-MyD88 block -5, NOD2-RIPK2 conf 1 and BLA counter -2.
C=C1CCN(C(CC(C)C)C(=O)OC)S(=O)(=O)c2ccccc21 (centres undefined) was read as NOD2-RIPK2 inh -2, ANO1 block 25*, ANO1 activ inactive, TLR9-MyD88 block 0, GRK2 aptamer HTS 1, TMEM16A reconf inactive, HEK293 Ca mobil inactive, YFP-HEK293 quench -1.2 and ClC-1 rat inh -4.
Screening Cc1cccc(C)c1NS(=O)(=O)c1ccc(-c2cnc(C3CC3)o2)cc1 returned NOD2-RIPK2 inh 23*, ANO1 block 25*, ANO1 activ inactive, TLR9-MyD88 block -2, GRK2 aptamer HTS 1, TMEM16A reconf 29%*, HEK293 Ca mobil inactive, YFP-HEK293 quench -1.2, ClC-1 rat inh -4, NOD2-RIPK2 conf 10 and BLA counter -4.
For Cc1nn(-c2ccccc2)c(N2CCCC2)c1/C=N/NC(=O)c1cc(-c2ccccc2)nc2ccccc12 the results were NOD2-RIPK2 inh 3, ANO1 block inactive, ANO1 activ inactive, TLR9-MyD88 block -2, TLR4-MyD88 BLA -5 and GRK2 aptamer HTS 4.
`CCOC(=O)C1CCN(c2c(NCc3ccc(C(=O)NC4CCCC4)cc3)c(=O)c2=O)CC1` gave NOD2-RIPK2 inh -6, ANO1 block inactive, ANO1 activ inactive, TLR9-MyD88 block -8, TLR4-MyD88 BLA -2 and GRK2 aptamer HTS 0.
`CCOC(=O)CC1(C)Sc2ccccc2N1S(=O)(=O)c1ccc(C)cc1` (centres undefined) gave NOD2-RIPK2 inh -15.
Screening COc1nc(-c2ccncc2)nc2ccccc12 returned NOD2-RIPK2 inh -1, ANO1 block inactive, ANO1 activ inactive, TLR9-MyD88 block -7, TLR4-MyD88 BLA -10 and GRK2 aptamer HTS 0.
